# In the supplement of paper PMC10849652:
# For part of these data: Targets with a hit are over-represented here; the source holds about 7,900 in all. For part of these data: About 0.6% of all pairs of compound and target were hits. Unmarked numbers belong to inactive results. For part of these data: Targets with a hit are over-represented here; the source holds about 8,800 in all. For part of these data: About 0.5% of all pairs of compound and target were hits.
# Tests used:
# [1] = compound: C1=CC=C(C=C1)[C@H](COC2=CC3=C(C=C2)NC(=O)N3)NC(=O)C4=CC=CN(C4=O)CC5=CC(=C(C=C5)F)F; assay: log2 fold change, soluble protein after heating vs DMSO (PISA); higher = thermal stabilisation; K562 lysate, 10 uM; active = over 0.2 and 3.5 SD of the protein, either way, in both replicates (recomputed)
# In short: (§1)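 Log-two fold change in thermal stability relative to solvent controls is reported from duplicates. For each sample, crude K562 extract from dounce-homogenised pellets in PBS pH 7.4 with 1 mM MgCl2, at 1 mg/mL protein, was treated with 10 μM compound for 30 min. Aliquots heated for 3 min across 48°C-58°C were pooled, brought to 0.5% NP-40 at 4°C and cleared at 21,000xg for 90 min. The supernatant was quantified by TMTpro 16plex LC-MS/MS with channel sums equalised.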
# [2] = compound: CC1=C(SC2=C1C(=N[C@H](C3=NN=C(N32)C)CC(=O)N)C4=CC=C(C=C4)Cl)C; assay: as above
# In short: as §1
# [3] = compound: CC1=C2C(=CC=C1)N=C(N(C2=O)C3=CC=CC=C3C)CN4C=NC5=C(N=CN=C54)N; assay: as above
# In short: as §1
# [4] = compound: Cc1sc2c(c1C)C(c1ccc(Cl)cc1)=N[C@@H](CC(=O)OC(C)(C)C)c1nnc(C)n1-2; assay: as above
# In short: as §1
# [5] = compound: c1ccc([C@@H]2C[C@H]2NC2CCNCC2)cc1; assay: as above
# In short: as §1
# [6] = compound: C1=CC=C(C=C1)[C@H](COC2=CC3=C(C=C2)NC(=O)N3)NC(=O)C4=CC=CN(C4=O)CC5=CC(=C(C=C5)F)F; assay: log2 fold change, soluble protein after heating vs DMSO (PISA); higher = thermal stabilisation; K562 cells, 10 uM, 30 min; active = over 0.2 and 3.5 SD of the protein, either way, in both replicates (recomputed)
# In short: (§2)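 Aliquots of K562 cells (2×10^6 cells/mL) treated with 10 μM compound for 30 min were heated for 3 min over 48°C-58°C. After pooling and extraction in PBS with 0.5% NP-40 at 4°C, soluble protein from a 21,000xg, 90 min spin was quantified by TMTpro 16plex LC-MS/MS with channel sums equalised. Thermal stability is expressed against control samples, from duplicates, as a log2 fold change.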
# [7] = compound: CC1=C(SC2=C1C(=N[C@H](C3=NN=C(N32)C)CC(=O)N)C4=CC=C(C=C4)Cl)C; assay: as above
# In short: as §2
# [8] = compound: CC1=C2C(=CC=C1)N=C(N(C2=O)C3=CC=CC=C3C)CN4C=NC5=C(N=CN=C54)N; assay: as above
# In short: as §2
# [9] = compound: Cc1sc2c(c1C)C(c1ccc(Cl)cc1)=N[C@@H](CC(=O)OC(C)(C)C)c1nnc(C)n1-2; assay: as above
# In short: as §2
# [10] = compound: c1ccc([C@@H]2C[C@H]2NC2CCNCC2)cc1; assay: as above
# In short: as §2
# Chain of UniProt P42331 (P42331 whole entry, looked up): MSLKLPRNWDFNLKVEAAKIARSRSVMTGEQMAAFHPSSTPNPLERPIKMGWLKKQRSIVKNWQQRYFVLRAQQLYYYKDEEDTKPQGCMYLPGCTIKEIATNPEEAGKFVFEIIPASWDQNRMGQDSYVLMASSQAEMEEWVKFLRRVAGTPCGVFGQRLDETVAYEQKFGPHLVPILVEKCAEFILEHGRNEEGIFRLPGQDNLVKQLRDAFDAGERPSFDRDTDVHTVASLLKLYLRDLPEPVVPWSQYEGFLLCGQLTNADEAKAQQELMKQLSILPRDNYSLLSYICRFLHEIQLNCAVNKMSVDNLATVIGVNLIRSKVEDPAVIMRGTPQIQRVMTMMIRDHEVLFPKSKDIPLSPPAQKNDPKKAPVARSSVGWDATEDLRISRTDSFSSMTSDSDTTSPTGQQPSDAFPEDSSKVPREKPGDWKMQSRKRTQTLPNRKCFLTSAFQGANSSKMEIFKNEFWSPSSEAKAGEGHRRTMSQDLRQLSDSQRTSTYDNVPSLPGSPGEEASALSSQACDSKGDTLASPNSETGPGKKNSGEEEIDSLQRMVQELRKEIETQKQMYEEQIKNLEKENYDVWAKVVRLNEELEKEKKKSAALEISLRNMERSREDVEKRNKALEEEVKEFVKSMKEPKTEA
# Chain of UniProt Q6P1M9 (Q6P1M9 whole entry, looked up): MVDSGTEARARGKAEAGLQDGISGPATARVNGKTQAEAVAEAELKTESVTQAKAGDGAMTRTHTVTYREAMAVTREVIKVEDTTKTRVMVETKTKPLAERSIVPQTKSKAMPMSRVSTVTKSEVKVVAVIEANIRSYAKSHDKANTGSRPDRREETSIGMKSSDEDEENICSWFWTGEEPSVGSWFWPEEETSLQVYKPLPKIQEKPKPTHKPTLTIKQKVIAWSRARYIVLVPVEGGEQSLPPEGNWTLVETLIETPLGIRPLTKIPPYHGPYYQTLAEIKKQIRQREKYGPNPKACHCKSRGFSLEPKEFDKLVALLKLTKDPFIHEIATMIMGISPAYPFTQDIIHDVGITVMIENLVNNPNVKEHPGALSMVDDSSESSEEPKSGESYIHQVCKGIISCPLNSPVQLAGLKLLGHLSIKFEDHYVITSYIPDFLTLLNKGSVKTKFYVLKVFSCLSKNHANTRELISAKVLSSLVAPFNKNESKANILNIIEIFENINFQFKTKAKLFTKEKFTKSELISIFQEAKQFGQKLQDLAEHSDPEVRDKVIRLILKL
# Chain of UniProt Q2VPB7 (Q2VPB7 whole entry, looked up): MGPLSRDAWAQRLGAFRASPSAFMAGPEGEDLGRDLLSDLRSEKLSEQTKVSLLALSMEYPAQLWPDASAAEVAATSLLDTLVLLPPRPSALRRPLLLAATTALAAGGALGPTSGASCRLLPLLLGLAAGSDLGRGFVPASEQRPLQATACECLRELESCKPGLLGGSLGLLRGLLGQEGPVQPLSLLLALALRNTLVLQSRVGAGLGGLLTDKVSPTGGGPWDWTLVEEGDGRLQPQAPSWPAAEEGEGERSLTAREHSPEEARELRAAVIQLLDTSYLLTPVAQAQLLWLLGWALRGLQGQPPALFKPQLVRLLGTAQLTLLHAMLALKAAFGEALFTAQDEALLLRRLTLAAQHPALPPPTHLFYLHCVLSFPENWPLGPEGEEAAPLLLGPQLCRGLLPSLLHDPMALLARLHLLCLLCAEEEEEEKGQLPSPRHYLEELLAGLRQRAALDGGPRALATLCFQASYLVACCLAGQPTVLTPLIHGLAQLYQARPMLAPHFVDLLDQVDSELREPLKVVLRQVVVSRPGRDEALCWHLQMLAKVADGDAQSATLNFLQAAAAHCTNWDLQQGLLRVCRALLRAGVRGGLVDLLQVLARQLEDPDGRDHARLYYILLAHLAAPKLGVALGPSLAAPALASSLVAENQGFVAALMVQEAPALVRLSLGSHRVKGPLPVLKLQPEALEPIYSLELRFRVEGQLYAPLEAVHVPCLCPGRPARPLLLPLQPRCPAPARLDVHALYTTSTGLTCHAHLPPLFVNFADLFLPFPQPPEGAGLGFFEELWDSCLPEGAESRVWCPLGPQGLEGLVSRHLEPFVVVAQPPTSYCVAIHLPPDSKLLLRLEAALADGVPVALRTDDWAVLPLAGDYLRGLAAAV
# Chain of UniProt O43298 (O43298 whole entry, looked up): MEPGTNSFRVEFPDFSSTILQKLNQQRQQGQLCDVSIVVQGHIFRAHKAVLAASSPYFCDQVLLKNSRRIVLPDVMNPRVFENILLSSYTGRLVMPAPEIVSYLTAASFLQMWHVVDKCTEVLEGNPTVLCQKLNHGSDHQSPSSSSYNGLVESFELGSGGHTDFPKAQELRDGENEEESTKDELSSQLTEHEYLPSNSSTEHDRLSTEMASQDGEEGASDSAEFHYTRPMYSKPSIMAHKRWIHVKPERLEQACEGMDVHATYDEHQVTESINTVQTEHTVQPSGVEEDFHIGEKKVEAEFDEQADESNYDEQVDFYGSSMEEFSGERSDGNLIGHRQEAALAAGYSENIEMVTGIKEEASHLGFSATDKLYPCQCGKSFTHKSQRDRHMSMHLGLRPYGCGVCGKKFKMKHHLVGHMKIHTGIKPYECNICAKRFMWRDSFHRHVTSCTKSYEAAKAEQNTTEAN
# Chain of UniProt P78536 (P78536 whole entry, looked up): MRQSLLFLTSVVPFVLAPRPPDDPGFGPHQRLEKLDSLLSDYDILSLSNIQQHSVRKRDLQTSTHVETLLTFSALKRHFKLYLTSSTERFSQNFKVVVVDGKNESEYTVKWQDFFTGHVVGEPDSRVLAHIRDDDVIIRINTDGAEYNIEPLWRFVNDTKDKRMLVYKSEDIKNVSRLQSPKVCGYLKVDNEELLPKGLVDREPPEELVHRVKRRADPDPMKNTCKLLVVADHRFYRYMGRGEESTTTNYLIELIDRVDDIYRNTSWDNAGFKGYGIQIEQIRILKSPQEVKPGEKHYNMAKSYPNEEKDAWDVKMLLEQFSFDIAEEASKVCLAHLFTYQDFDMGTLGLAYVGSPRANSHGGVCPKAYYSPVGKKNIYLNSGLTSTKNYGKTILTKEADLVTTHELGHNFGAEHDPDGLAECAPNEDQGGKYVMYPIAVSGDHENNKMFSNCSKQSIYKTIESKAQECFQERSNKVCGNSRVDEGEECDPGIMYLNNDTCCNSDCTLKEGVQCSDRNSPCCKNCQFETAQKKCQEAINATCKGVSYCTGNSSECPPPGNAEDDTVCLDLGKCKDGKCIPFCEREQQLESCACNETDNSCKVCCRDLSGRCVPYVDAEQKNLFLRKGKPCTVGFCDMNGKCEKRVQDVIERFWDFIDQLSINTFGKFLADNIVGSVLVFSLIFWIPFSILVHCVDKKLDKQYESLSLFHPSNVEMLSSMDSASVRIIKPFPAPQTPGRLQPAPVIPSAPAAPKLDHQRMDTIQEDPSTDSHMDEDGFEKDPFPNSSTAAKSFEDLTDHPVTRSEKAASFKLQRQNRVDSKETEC
# Chain of UniProt Q9BSR8 (Q9BSR8 whole entry, looked up): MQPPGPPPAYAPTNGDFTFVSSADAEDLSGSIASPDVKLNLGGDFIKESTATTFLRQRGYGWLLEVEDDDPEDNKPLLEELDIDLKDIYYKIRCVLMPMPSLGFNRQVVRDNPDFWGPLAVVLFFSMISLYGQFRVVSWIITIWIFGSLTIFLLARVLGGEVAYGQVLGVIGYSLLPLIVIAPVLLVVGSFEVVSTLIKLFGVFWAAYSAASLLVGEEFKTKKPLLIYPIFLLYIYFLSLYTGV
# Chain of UniProt Q13155 (Q13155 whole entry, looked up): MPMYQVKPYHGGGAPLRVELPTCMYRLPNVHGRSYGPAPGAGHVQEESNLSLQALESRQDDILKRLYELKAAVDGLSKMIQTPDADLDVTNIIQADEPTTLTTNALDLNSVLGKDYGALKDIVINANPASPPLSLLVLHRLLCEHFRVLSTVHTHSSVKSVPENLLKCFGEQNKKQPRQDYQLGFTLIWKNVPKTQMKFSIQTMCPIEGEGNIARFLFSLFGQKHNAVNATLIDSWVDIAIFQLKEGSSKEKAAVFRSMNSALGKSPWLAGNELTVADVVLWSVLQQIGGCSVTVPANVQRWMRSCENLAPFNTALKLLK
# Chain of UniProt O00170 (O00170 whole entry, looked up): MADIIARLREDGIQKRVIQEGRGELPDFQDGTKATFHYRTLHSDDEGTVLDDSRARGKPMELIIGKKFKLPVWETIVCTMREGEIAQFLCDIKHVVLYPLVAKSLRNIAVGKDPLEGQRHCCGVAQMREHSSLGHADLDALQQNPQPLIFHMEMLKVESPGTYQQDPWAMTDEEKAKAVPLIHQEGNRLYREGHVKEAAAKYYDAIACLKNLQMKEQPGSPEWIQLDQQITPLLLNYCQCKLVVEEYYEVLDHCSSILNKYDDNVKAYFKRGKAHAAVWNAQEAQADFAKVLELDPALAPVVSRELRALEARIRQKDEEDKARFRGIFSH
# Chain of UniProt Q04771 (Q04771 whole entry, looked up): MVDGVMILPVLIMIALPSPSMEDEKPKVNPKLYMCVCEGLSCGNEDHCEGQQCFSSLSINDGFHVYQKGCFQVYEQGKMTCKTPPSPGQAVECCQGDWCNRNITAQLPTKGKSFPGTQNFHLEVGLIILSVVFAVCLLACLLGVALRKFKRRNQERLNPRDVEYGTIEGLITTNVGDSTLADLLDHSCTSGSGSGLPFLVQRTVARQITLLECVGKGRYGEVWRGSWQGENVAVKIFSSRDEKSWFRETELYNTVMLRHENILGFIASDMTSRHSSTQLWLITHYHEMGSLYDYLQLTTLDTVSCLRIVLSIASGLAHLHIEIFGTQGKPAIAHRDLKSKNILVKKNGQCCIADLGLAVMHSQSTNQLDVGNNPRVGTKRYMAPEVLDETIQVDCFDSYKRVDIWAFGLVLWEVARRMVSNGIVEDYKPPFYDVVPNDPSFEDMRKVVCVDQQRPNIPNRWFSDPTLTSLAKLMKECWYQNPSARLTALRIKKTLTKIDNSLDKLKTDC
target,measurement,setting,value
AIMP2 (UniProt Q13155),log2 fold change,[1],-0.028
same,log2 fold change,[2],0.021
same,log2 fold change,[3],0.013
same,log2 fold change,[4],0.036
same,log2 fold change,[5],0.041
AIP (UniProt O00170),log2 fold change,[1],0.012
same,log2 fold change,[2],-0.023
same,log2 fold change,[3],-0.006
same,log2 fold change,[4],0.025
same,log2 fold change,[5],0.125
ADAM17 (UniProt P78536),log2 fold change,[1],-0.098
same,log2 fold change,[2],-0.251 (active)
same,log2 fold change,[3],0.093
same,log2 fold change,[4],0.002
same,log2 fold change,[5],-0.032
ACBD6 (UniProt Q9BR61),log2 fold change,[1],0.014
same,log2 fold change,[2],0.019
same,log2 fold change,[3],-0.009
same,log2 fold change,[4],-0.045
same,log2 fold change,[5],-0.022
ANKRD52 (UniProt Q8NB46),log2 fold change,[1],-0.004
same,log2 fold change,[2],-0.036
same,log2 fold change,[3],0.056
same,log2 fold change,[4],0.055
same,log2 fold change,[5],0.004
ANKRD40 (UniProt Q6AI12),log2 fold change,[1],0.133
same,log2 fold change,[2],0.072
same,log2 fold change,[3],0.536
same,log2 fold change,[4],-0.156
same,log2 fold change,[5],0.053
ARMCX5 (UniProt Q6P1M9),log2 fold change,[1],0.021
same,log2 fold change,[2],-0.07
same,log2 fold change,[3],0.057
same,log2 fold change,[4],0.036
same,log2 fold change,[5],-0.03
ARHGAP25 isoform 4 (UniProt P42331),log2 fold change,[1],0.013
same,log2 fold change,[2],0.016
same,log2 fold change,[3],0.012
same,log2 fold change,[4],-0.046
same,log2 fold change,[5],0.035
AP5B1 (UniProt Q2VPB7),log2 fold change,[1],0.079
same,log2 fold change,[2],-0.023
same,log2 fold change,[4],-0.044
same,log2 fold change,[5],-0.003
ALDH18A1 isoform 2 (UniProt P54886),log2 fold change,[3],0.229
same,log2 fold change,[4],-0.068
ZBTB43 (UniProt O43298),log2 fold change,[6],-0.105
same,log2 fold change,[7],0.013
same,log2 fold change,[8],0.055
same,log2 fold change,[9],-0.097
same,log2 fold change,[10],-0.08
ACVR1 (UniProt Q04771),log2 fold change,[1],-0.052
same,log2 fold change,[2],-0.055
same,log2 fold change,[4],-0.102
same,log2 fold change,[5],-0.126
YIPF4 (UniProt Q9BSR8),log2 fold change,[6],-0.027
same,log2 fold change,[7],0.001
same,log2 fold change,[8],-0.019
same,log2 fold change,[9],0.027
same,log2 fold change,[10],0.046
